Assay results reported in PubChem BioAssay.

What follows are compounds tested on PRMT1 (protein arginine N-methyltransferase 1) (assay: small molecules binding arginine methyltransferase PRMT1 – biochemical, small-molecule microarray, 635 nm fluorescence, primary screen (AID 1088)). Conditions: higher = more signal.
`Cc1ccccc1C(O)C1C=CC2C(=O)N(C)C(=O)C2N1N(c1ccccc1)c1ccccc1` (stereo unspecified) showed a composite z-score of -0.437. `COCCOC(=O)N1C(=O)[C@@]2(c3cc(C#CC4=CCCCC4)ccc31)[C@H](C(N)=O)[C@H]1C(=O)O[C@H](c3ccccc3)[C@H](c3ccccc3)N1[C@@H]2c1ccccc1OCCO` gave a composite z-score of 1.54. Work on `C[N+](C)(C)CCCCCCNC(=O)[C@H]1C[C@H]2C(=O)NCC(=O)N2[C@H]1c1ccc(O)cc1` yielded a composite z-score of 1.46. For `O=C1OCC=C[C@H]2OC34C=CCN(Cc5ccccc5)C(=O)[C@H]3N(CCCCCCO)C(=O)[C@@H]4[C@@H]12` (stereo partly specified), the composite z-score was -0.325. In the case of `COc1ccc(-c2nc(-c3ccccc3)c3c(c2C)CO[Si]3(C(C)C)C(C)C)cn1`, the composite z-score is reported as 0.569. For `COCCOC(=O)N1C(=O)[C@@]2(c3cc(C#CC4(O)CCCCCC4)ccc31)[C@H](c1ccc(O)cc1)N1[C@H](c3ccccc3)[C@H](c3ccccc3)OC(=O)[C@H]1[C@@H]2C(=O)NC[C@H](O)c1ccccc1`, the composite z-score was 1.55. `[N-]=[N+]=NCc1ccccc1C[C@@]1(C(=O)NCc2ccccc2)N=C(c2ccc(OCCCO)cc2)O[C@@H]1c1ccccc1N=[N+]=[N-]` gave a composite z-score of 1.18. Work on `[N-]=[N+]=NCc1ccccc1C[C@@]1(C(=O)N2CCOCC2)N=C(c2ccc(OCCCO)cc2)O[C@@H]1c1ccccc1` yielded a composite z-score of 1.42. Work on `COc1ccc(NC(=O)O[C@H]2[C@H](OC(=O)Nc3ccccc3)[C@H](OC(=O)Nc3ccccc3)[C@@H](OC)O[C@@H]2CO)cc1` yielded a composite z-score of 1.55. Work on `COCCOC(=O)N1C(=O)[C@@]2(c3ccccc31)[C@H](C(=O)N1CCN(c3ncccn3)CC1)[C@H]1C(=O)O[C@H](c3ccccc3)[C@H](c3ccccc3)N1[C@@H]2c1ccc(O)cc1` yielded a composite z-score of 1.55. Work on `CCCCO[C@H]1C[C@H]2C(I)=C[C@@H]1C(=O)[C@]21CO1` yielded a composite z-score of -0.429. In the case of `COc1ccc(CN(C2=CC[C@@]3(C(N)=O)C(=O)C(Cl)=C(Cl)C(=O)[C@@]3(C#N)C2)S(=O)(=O)c2ccc(Br)cc2)cc1`, the composite z-score is reported as -0.196. Compound `CCCCN1CC=CC23O[C@@H]4/C=C\CCC(C)OC(=O)C4[C@H]2C(=O)N(C(CO)C(C)C)[C@@H]3C1=O` (stereo partly specified) has a composite z-score of 0.738. For `[N-]=[N+]=NCc1ccccc1C[C@]1(C(N)=O)N=C(c2ccc(OCCCO)cc2)O[C@H]1c1ccccc1`, the composite z-score was 1.31. In the case of `C=CCNC(=O)[C@H]1[C@@H]2C(=O)O[C@@H](c3ccccc3)[C@@H](c3ccccc3)N2[C@@H](c2ccc(O)cc2)[C@]12C(=O)Nc1ccc(C#CC3(O)CCCCCC3)cc12`, the composite z-score is reported as 1.55. Work on `NCCCCCNC(=O)[C@@H]1C[C@@H]2C(=O)NCC(=O)N2[C@@H]1c1cccc(OCCO)c1` yielded a composite z-score of 1.44.
